LASV entry inh: blocks Lassa virus binding or cell entry. Lassa virus pseudotyped entry inhibition, cell-based qHTS. Potency, µM (highest dose often 49.2 µM), hits mostly inhibitors. 4.1% of 18,000 active. AID 720533
Marburg entry: inhibitors of Marburg virus binding or entry into cells; 6.5% of 18,000 active; Marburg virus pseudotype entry/binding inhibition, cell-based; Potency, µM (top dose mostly 49.2 µM), actives largely listed as inhibitors; AID 720532
Each line names hits and unclear results; the compound was inactive in the other large screens. The list is not random: actives were taken first. Their share in the collection is about 7.1%. Calls follow the shape of the full dose curve; tested in HEK293 cells.

C[C@@]12CC[C@@H]3c4ccc(O)cc4CC[C@H]3[C@H]1CC[C@H]2O	none
Cc1ccc2nc(NCCN)c3ncc(C)n3c2c1	LASV entry inh inconclusive, Marburg entry 7.9µM
CCN1C(=NCc2ccc3c(c2)OCO3)NC(CCc2ccccc2)C(C(=O)OC)=C1C (centres undefined)	none
CCn1c(-c2nonc2N)nc2ccc(F)cc21	Marburg entry inconclusive
CCCCCC(=O)N1C[C@@H](n2cc(-c3ccc(F)cc3)nn2)[C@H](O)C[C@H]1c1ccc(C)cc1	Marburg entry inconclusive
Oc1cc2c(cc1O)C1c3ccc(O)c(O)c3OCC1(O)C2 (centres undefined)	LASV entry inh inconclusive, Marburg entry 4µM
COC1=C2C[C@@H](C)C[C@H](OC)[C@H](O)[C@@H](C)/C=C(\C)[C@H](OC(N)=O)[C@@H](OC)/C=C\C=C(/C)C(=O)NC(=CC1=O)C2=O	LASV entry inh 18µM, Marburg entry 16µM
CC(Oc1cc(-n2cnc3ccc(OCC4CCN(C)CC4)cc32)sc1C(N)=O)c1ccccc1Cl (centres undefined)	Marburg entry 0.63µM (no result: LASV entry inh)
COc1ccc(Nc2nccc(NCCO)n2)cc1	none
CCN1C(=O)[C@@H]2[C@H]3[C@H](O)[C@H](O)CC(=NO[C@@H]4O[C@H](COC(C)=O)[C@@H](OC(C)=O)[C@H](OC(C)=O)[C@@H]4OC(C)=O)[C@@H]3CC[C@H]2C1=O	none
O=C1[C@H]2[C@@H]3[C@@H](O)[C@H](O)CC(=NOCc4ccccc4)[C@@H]3CC[C@H]2C(=O)N1c1ccc(F)cc1F	none
C[C@@H]1[C@@H](c2ccccc2)c2cc3ccccc3nc2-c2nc3ccccc3cc2[C@H]1C(=O)N1CCCC1	none
COC(=O)[C@H]1[C@H](C)[C@@]2(O)c3ccccc3N(C)[C@@]1(C)[C@H]2O	none
O=C1NCCN1CCN1CCC(c2cn(-c3ccc(F)cc3)c3ccc(Cl)cc23)CC1	LASV entry inh 22µM, Marburg entry 11µM
Cc1ccc(NC(=O)CC2CC2)cc1-c1ccc(C(=O)NCC2CC2)cc1	none (no result: LASV entry inh)
CCCCCCCCN[C@@H](C)[C@H](O)c1ccc(SC(C)C)cc1	Marburg entry 11µM
Cc1c(C(=O)NCC2(N3CCOCC3)CCCCCC2)cnn1-c1nccc(-c2ccccc2F)n1	Marburg entry 11µM
COc1cc(C[C@@H]2NCCc3cc(O)c(O)cc32)cc(OC)c1OC	none
O=c1oc2ccccc2c2c1[C@H]1O[C@](c3ccsc3)(Cc3ccccc31)O2	none
Cc1cccc2c(N=Nc3ccc(S(N)(=O)=O)cc3)c(O)[nH]c12	none
CC(C)OC(=O)Nc1cccc(Cl)c1	none
COc1ccc2c3c([nH]c2c1)C(C)=NCC3	Marburg entry inconclusive
C#C[C@]1(OC(C)=O)CC[C@H]2[C@@H]3CCC4=C/C(=N/O)CC[C@@H]4[C@H]3CC[C@@]21CC	LASV entry inh 28µM
C=CCC1=C(C)C(OC(=O)C2C(C=C(C)C)C2(C)C)CC1=O (centres undefined)	LASV entry inh 28µM, Marburg entry inconclusive
NS(=O)(=O)c1ccc(N=Nc2c(O)[nH]c3ccc(-c4cnco4)cc23)cc1	LASV entry inh inconclusive
COc1cc(C(CCN2CCOCC2)c2c(OC)cc(OC)c3ccc(=O)oc23)cc(OC)c1OC (centres undefined)	none
CC(C)=CCCC(C)=CCON=C1C[C@@H](O)[C@@H](O)[C@@H]2[C@H]3C(=O)N(Cc4ccc5c(c4)OCO5)C(=O)[C@@H]3CC[C@H]12	none (no result: LASV entry inh)
O=C(/C=C/C#Cc1cccc(NS(=O)(=O)c2ccccc2)c1)NO	LASV entry inh 10µM, Marburg entry inconclusive
Cc1nc(-c2ccc(OCC(C)C)c(C#N)c2)sc1C(=O)O	LASV entry inh 7.9µM, Marburg entry inconclusive
C#CCNC(=O)[C@H]1C=C(OC)C(=O)C[C@H](c2ccccc2)[C@H]1C	none
O=C1CCc2ccc(OCCCCN3CCN(c4cccc(Cl)c4Cl)CC3)cc2N1	LASV entry inh inconclusive
O=C(N/N=C/c1ccccc1O)c1ccncc1	LASV entry inh 10µM
C[C@@H]1CCC2[C@@H](C)[C@@H](O)O[C@@H]3O[C@@]4(C)CC[C@@H]1[C@@]23OO4 (some centres undefined)	LASV entry inh 0.63µM, Marburg entry 1.3µM
CCCCCCN1C[C@@H](O)[C@H](n2cc(COC(=O)c3ccccc3)nn2)C[C@H]1c1ccccc1	none
CC(C)=CCCC(C)=CC=CC1=CC2(C)CC1(C)C(C=C(C)CCC=C(C)C)CC2=O (centres undefined)	Marburg entry inconclusive
CCCCCCN1C[C@H](O)[C@@H](n2cc(C3CC3)nn2)C[C@H]1c1ccc(Cl)cc1	Marburg entry inconclusive
CC(=O)Nc1cc(C(=O)N2CC3(C)CC2CC(C)(C)C3)cc2ncn(CCc3ccccn3)c12 (centres undefined)	none
CCCCCCCCCCCCC[N+](C)(C)Cc1ccccc1	LASV entry inh 18µM, Marburg entry 8.9µM
Cc1ccc(-c2ccc(C(=O)NCc3ccc(Cl)cc3)o2)c2ccccc12	LASV entry inh inconclusive

From PubChem
